# In PubChem BioAssay AID463173 (ICCB-Longwood Screening Facility, Harvard Medical School, 2010):
# Among all 52,000 compounds or so, about 4,300 (8.3%) were called active. Rule as the data show it: active = survival mostly below about 52% (no sharp cut-off); inactive = mostly above about 56%. The sample as a whole holds a higher share of actives than the screen did.
# Tested on: DeltatarO mutant
# Assay: S. aureus survival, RN4220 and DeltatarO strains – OD600, teichoic acid synthesis inhibitors, primary screen (AID 463173)
# Details: S. aureus RN4220 wild type/DeltatarO growth, OD600, 18 h, stronger effect = lower value, screened at 18.75 µg/mL (by protocol)
row,SMILES,survival
1,CCCc1nn2c(=O)cc(COC(=O)c3cccc(NC(=O)COc4ccc(F)cc4)c3)nc2s1,99% (inactive)
2,CCS(=O)(=O)N1CCN(S(=O)(=O)c2ccc(Cl)cc2)CC1,88% (inactive)
3,CC(C)(C)c1ccc(OCCn2cc(C(=O)c3ccco3)c3ccccc32)cc1,35% (active)
4,COc1ccc(NC(=O)c2ccco2)cc1NC(=O)c1ccccc1[N+](=O)[O-],49% (inactive)
5,COc1ccc(-c2nc(C)c(CCNC(=O)c3cccs3)s2)cc1,61% (inactive)
6,COc1ccccc1CNc1ccc(-c2nc(-c3ccncc3)no2)cc1[N+](=O)[O-],45% (active)
7,CCOC(=O)c1ccccc1NC(=O)Nc1cc2c(cc1N1CCCC1)n(C)c(=O)n2C,108% (inactive)
8,CCc1ccccc1NC(=O)COCc1cc(-c2ccco2)on1,55% (inactive)
9,O=C(NC1CC(=O)N(c2ccc(Cl)cc2)C1)c1cc2ccccc2o1 (stereo unspecified),52% (active)
10,COc1ccccc1-c1cc(C(F)(F)F)nc(S(=O)(=O)CCCC(=O)Nc2ccc(F)c(Cl)c2)n1,87% (inactive)
11,COc1ccc2oc(-c3ccc(C)c(NC(=O)CSc4ccc(Cl)cc4)c3)nc2c1,51% (active)
12,COc1ccc(N2CCN(C(=O)c3cc4cc5ccc(Cl)cc5nc4o3)CC2)cc1,86% (inactive)
13,O=C(CSc1nc2c(c(=O)[nH]1)CCC2)Nc1ccccc1F,73% (inactive)
14,O=C(Nc1cccc(Cl)c1)c1cc(-c2ccc3c(c2)OCCO3)on1,103% (inactive)
15,Cc1ccc2c(c1)cc1c(=O)n(CC(=O)N3CCCCC3)nc(C)n12,90% (inactive)
16,Cc1ccccc1Nc1c(-c2ccc(Cl)s2)nc2cccc(C)n12,99% (inactive)
17,COc1ccccc1N1CCN(C(=O)c2oc3ccccc3c2NC(=O)C(C)Oc2ccccc2)CC1 (stereo unspecified),69% (inactive)
18,COc1cccc(C(=O)Nc2cccc(C(=O)OCc3cc(=O)n4nc(C(C)C)sc4n3)c2)c1,101% (inactive)
19,O=C(Nc1nc2ccc(Cl)cc2s1)c1cc(=O)c2ccccc2o1,32% (active)

row,SMILES,survival
1,CCc1ccccc1N(C)C(=O)c1cc2c(s1)-c1c(C)cccc1OC2,60% (inactive)
2,O=C(CSc1nc(-c2ccccc2)cc(=O)[nH]1)Nc1ccccc1,77% (inactive)
3,Cc1ccc(Cl)cc1NC(c1ccc(F)cc1)c1nnc(-c2ccccc2)o1 (stereo unspecified),86% (inactive)
4,Cc1nc2ccccn2c(=O)c1NC(=O)c1ccccc1Cl,131% (inactive)
5,COc1ccc(CNC(=O)CCCn2nc(C)c3c(C)n(-c4ccc(C)cc4)nc3c2=O)cc1OC,74% (inactive)
6,O=C(c1ccc2c(c1)N(Cc1ccccc1)C(=O)c1ccccc1S2(=O)=O)N1CCc2ccccc21,81% (inactive)
7,Cc1nnsc1C(=O)Oc1ccc(C#N)cc1,89% (inactive)
8,CCOc1ccc(NC(=O)CC2C(=O)N(c3ccccc3)C(=O)N2Cc2ccc3c(c2)OCO3)cc1 (stereo unspecified),79% (inactive)
9,COc1ccc(-c2nc(C(=O)Nc3cccc(C(C)=O)c3)nn2-c2ccc(Cl)cc2)cc1,99% (inactive)
10,CCOc1ccc2nc(NC(=O)c3nc(SC)ncc3Cl)sc2c1,95% (inactive)
11,COc1cccc(NC(=O)Cn2nc(N3CCN(c4ccccc4)CC3)ccc2=O)c1,77% (inactive)
12,Cc1ccc(NC(=O)CN2CCCN(Cc3cc(C)ccc3C)S2(=O)=O)c(Cl)c1,81% (inactive)
13,COc1ccc(-c2nc(CSCC(=O)N3CCN(c4ccc(F)cc4)CC3)c(C)o2)cc1,57% (inactive)
14,Cc1ccc2c(c1)-c1c(cnn1CC(=O)N1CCN(c3ccccc3F)CC1)CO2,73% (inactive)
15,CCOc1ccc(-c2n[nH]c3c2C(c2ccccc2OC)N(c2ccc(Br)cc2)C3=O)cc1 (stereo unspecified),69% (inactive)
16,Cc1nnc(NC(=O)c2nc(SCc3ccccc3F)ncc2Cl)s1,90% (inactive)
17,CCCCn1c(CNC(=O)C23CC4CC(CC(C4)C2)C3)nnc1SCC(=O)Nc1ccc(F)cc1,54% (active)
18,Cn1nc(C(=O)N2CCN(c3ccccc3)CC2)c2c1-c1ccccc1SC2,80% (inactive)
19,CCN(CC)c1ccc(C(=O)Nc2ccc3nc(N(CC)CC)cc(C)c3c2)cc1,52% (inactive)

row,SMILES,survival
1,O=c1c2sc3ccccc3c2n(Cc2cccc(F)c2)c(=O)n1Cc1ccccc1,78% (inactive)
2,CCOc1cc(CN2CCN(S(=O)(=O)c3ccc(C)cc3)CC2)ccc1OC,171% (inactive)
3,O=C(CSc1nnc(CNC(=O)c2c(F)cccc2Cl)o1)Nc1cccc(F)c1,82% (inactive)
4,CCN1c2ccccc2-c2nc(SCC(=O)NCc3ccc(C)cc3)ncc2S1(=O)=O,105% (inactive)
5,Cc1ccc2cccc(NC(=O)c3cccc4ccccc34)c2n1,-2% (active)
6,COc1cc(OC)cc(C(=O)Nc2cc(NC(=O)c3ccco3)ccc2OC)c1,83% (inactive)
7,Fc1ccccc1Oc1ncnc2c1oc1ccccc12,37% (active)
8,CSCCC(NS(=O)(=O)c1ccc2c(c1)oc(=O)n2C)C(=O)N1CCN(c2cccc(Cl)c2)CC1 (stereo unspecified),72% (inactive)
9,CCCCc1c(C)nc2c(-c3ccc(OC)cc3)c(C)[nH]n2c1=O,7% (active)
10,CCOc1ccc(CNC(=O)c2ccccc2NC(=O)c2nsc3ccccc23)cc1,-5% (active)
11,COc1ccc(C)cc1NC(=O)Nc1cc(C(=O)NCc2ccc(C)cc2)ccc1N1CCCC1,82% (inactive)
12,Cc1c(Cl)cccc1NC(=O)C(=O)NCCc1csc(-c2cccc(F)c2)n1,76% (inactive)
13,O=C1CN(C(=O)Cc2ccccc2)C(c2ccc(F)cc2)c2cc(Br)ccc2N1 (stereo unspecified),61% (inactive)
14,CCOC(=O)c1c(C)[nH]c(C)c1S(=O)(=O)NCC(=O)Nc1cccc(SC)c1,66% (inactive)
15,CCCCN(CC)CCNC(=O)c1c(C)oc2ncnc(N3CCOCC3)c12,87% (inactive)
16,CSc1ncc(Cl)c(C(=O)N(Cc2ccc(N(C)C)cc2)Cc2ccco2)n1,80% (inactive)
17,Cc1cccc(-c2nc(S(=O)(=O)c3ccccc3)c(N3CCN(c4ccccc4)CC3)o2)c1,112% (inactive)
18,Cc1cc(=O)[nH]c2nnc(SCC(=O)NC(C)(C)C)n12,77% (inactive)
